Data: PubChem BioAssay AID743100 (Vanderbilt Specialized Chemistry Center, 2013)
Values without a mark were called inactive. Activity calls are given as the source filed them.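 Rule for the calls: active = calcium response above 60% of the acetylcholine maximum at human M5, as a positive modulator; inactive = the rest.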

Target: Muscarinic acetylcholine receptor M5 (Homo sapiens) (UniProt P08912)
Test: potentiators of ACh response at human M5 – cell-based, single concentration, CHO-K1 hM5, calcium flux (AID 743100)
Details: CHO-K1 hM5, Fluo-4 calcium flux, ACh EC20, stronger effect = higher value; at 10 µM unless noted

Muscarinic acetylcholine receptor M5 (Homo sapiens), sequence (P08912 whole entry, looked up): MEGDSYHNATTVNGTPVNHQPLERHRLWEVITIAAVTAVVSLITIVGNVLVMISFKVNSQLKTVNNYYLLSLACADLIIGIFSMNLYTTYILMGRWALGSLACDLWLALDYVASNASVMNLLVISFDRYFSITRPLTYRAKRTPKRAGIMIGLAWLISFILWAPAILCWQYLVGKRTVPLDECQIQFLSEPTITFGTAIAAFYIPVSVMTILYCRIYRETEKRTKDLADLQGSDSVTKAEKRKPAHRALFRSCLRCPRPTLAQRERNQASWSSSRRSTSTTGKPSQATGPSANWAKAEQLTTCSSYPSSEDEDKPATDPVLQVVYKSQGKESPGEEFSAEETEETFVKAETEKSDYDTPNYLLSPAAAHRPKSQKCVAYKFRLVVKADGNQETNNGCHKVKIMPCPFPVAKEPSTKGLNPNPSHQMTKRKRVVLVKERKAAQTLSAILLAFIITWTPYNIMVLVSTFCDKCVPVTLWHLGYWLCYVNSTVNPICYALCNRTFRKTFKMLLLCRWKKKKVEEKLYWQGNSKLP

| SMILES | % ACh max response |
| --- | --- |
| CCN(Cc1ccccc1)C(=O)C1CCNCC1 | 14.9% [at 30 µM] |
| CCN(Cc1ccccc1C(F)(F)F)C(=O)C1CCN(S(=O)(=O)c2ccc3occc3c2)CC1 | 84.8% (active) |
| CCN(Cc1ccccc1)C(=O)C1CCN(S(=O)(=O)CC(C)C)CC1 | 21.3% [at 30 µM] |
| CC1c2ccccc2CCN1C(=O)C1CCN(S(=O)(=O)c2ccc3cn[nH]c3c2)CC1 (configuration not stated) | 36.3% |
| CCN(Cc1ccccc1)C(=O)C1CCN(C(=O)c2ccc(OC)cc2)CC1 | 25.5% [at 30 µM] |
| CCN(Cc1cccc(C(F)(F)F)c1)C(=O)C1CCN(S(=O)(=O)c2ccc3cn[nH]c3c2)CC1 | 35.4% |
| CC1c2ccccc2CCN1C(=O)C1CCN(S(=O)(=O)c2ccc3occc3c2)CC1 (configuration not stated) | 28.5% |
| COc1cccc(S(=O)(=O)N2CCC(CN(Cc3ccccc3)C(C)=O)CC2)c1 | 12.7% |
| CCCc1ccc(S(=O)(=O)N2CCC(C(=O)N(CC)Cc3ccccc3)CC2)cc1 | 62.9% [at 30 µM] (active) |
| CCN(Cc1ccccc1)C(=O)C1CCN(S(=O)(=O)Cc2ccc(Br)cc2)CC1 | 26.2% [at 30 µM] |
| CCN(Cc1ccccc1C(F)(F)F)C(=O)C1(F)CCN(S(=O)(=O)c2ccc3occc3c2)CC1 | 54% |
| CCN(Cc1ccccc1)C(=O)C1CCN(S(=O)(=O)c2ccc3occc3c2)CC1 | 82.1% [at 30 µM] (active) |
| CCN(Cc1ccccc1Cl)C(=O)C1CCN(S(=O)(=O)c2ccc3cn[nH]c3c2)CC1 | 90.7% (active) |
| CCN(Cc1cccc(OC)c1)C(=O)C1CCN(S(=O)(=O)c2ccc3cn[nH]c3c2)CC1 | 74.2% (active) |
| CCN(Cc1ccccc1)C(=O)C1CCN(S(=O)(=O)c2ccc(F)cc2)CC1 | 56.2% [at 30 µM] |
| CCN(C(=O)C1CCN(S(=O)(=O)c2cc(F)c(F)c(F)c2)CC1)[C@H](C)c1ccccc1 | 71.9% (active) |
| CCN(CC1CCN(S(=O)(=O)c2ccc3cn[nH]c3c2)CC1)C(=O)c1ccccc1 | 13.7% |
